Screens: PubChem, National Center for Advancing Translational Sciences (NCATS)
Rows were chosen to be rich in hits. Some 2.3% of all compounds tested hit in one or more screens of this group.
TGFb inhibitor = TGF-b pathway inhibition. HepG2 CAGA-GFP TGF-b/SMAD3 reporter, GFP fluorescence, 18 h; TGF-beta stimulated, 500 pg/mL final. 410,000 compounds, 1.2% hits. Potency, µM (top dose mostly 46.1 µM), most hits filed as inhibitors. AID 588855; note: nearly all actives have a fitted effect of over 65% in size
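HEPG2 CAGA-GFP, 1000 cells/well; 2 h settle, 37 C; cpd via pin tool; TGF-b 500 pg/mL final; 18 h, 37 C; GFP imaging ex488/em500-530; %Activity normalised to -TGF-b and +DMSO controls; CRC fit, curve class.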
ATXN2 expr inh = ATXN2 expression inhibition | HEK-293 ATXN2-luciferase reporter, luminescence, 24 h | Potency, µM (doses to about 57 µM), hits mostly inhibitors | AID 1745845 | 360,000 compounds, 0.72% hits; note: nearly all actives have a fitted effect of over 55% in size
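qHTS (up to 57 uM final) was run with 24 h compound exposure of reporter cells at 37 °C. Each well was multiplexed: SteadyGlo luminescence measured ATXN2-luciferase expression after a fluorogenic Gly-Phe-AFC viability readout (25 uM final).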
ATXN viability = reduces viability in counter-screen for ATXN expression inhibitors; Potency, µM (series often up to 56.7 µM), most hits filed as cytotoxic; 400,000 compounds, 0.49% hits; S2 cells (HEK-293 line with an ATXN2-luciferase reporter) viability, CellTiter-Fluor protease fluorescence, 24 h; note: nearly all actives have a fitted effect of over 40% in size
HepG2 viability = kills HepG2 cells in TGF-b inhibitor counter-screen. HepG2 CAGA-GFP viability, ATP luminescence, 18 h. Potency, µM (titrated, usually from 46.1 µM), hits mostly cytotoxic. 410,000 compounds, 0.76% hits. AID 588856
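CellTiter-Glo luminescence gave cytotoxicity after 18 hours at 37 degrees C. The cells were HepG2 CAGA-GFP in 1% FBS DMEM, stimulated with 500 pg/mL TGF-beta after compound addition. %Activity was normalised to no-cell wells (complete cell-killing) and DMSO (no toxicity), and curves were fitted and classified.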
Large screens that a line does not name were inactive. Calls come from the whole dose curve; as a rule, active = well fitted curve in the direction sought with a large enough effect; inconclusive = small, poorly fitted or top-dose-only effect, or another doubt; inactive = no such curve, though single readings can be large; an effect the other way counts as inactive or inconclusive.

Nc1nccc(Oc2ccc(NC(=O)c3c[nH]cc(-c4ccc(F)cc4)c3=O)cc2F)c1Cl	ATXN2 expr inh 31µM (no result: TGFb inhibitor, ATXN viability, HepG2 viability)
c1ccc2c(c1)sc[n+]2CCC1CCCCC1	TGFb inhibitor inconclusive (no result: ATXN2 expr inh, ATXN viability)
COc1cccc(C(=O)Oc2c(Sc3ccc(C)cc3)c(C)nn2C(C)(C)C)c1OC	TGFb inhibitor 13µM, ATXN2 expr inh inconclusive, HepG2 viability 13µM (no result: ATXN viability)
Cc1ccccc1Cn1nnc2c1C(=O)c1ccccc1C2=O	TGFb inhibitor 3.5µM
Cc1cnc(C)c(-c2ccc(O)c(CN3CCN(C=O)CC3)c2)n1	none (no result: TGFb inhibitor, ATXN2 expr inh, HepG2 viability)
CCN(CC)c1ccc2cc(-c3nc4ccccc4[nH]3)c(=O)oc2c1	none (no result: ATXN viability)
Cc1ccc(NC(=O)c2nc[nH]c2C(=O)NCCCCNC(=O)c2[nH]cnc2C(=O)Nc2ccc(C)cc2)cc1	ATXN viability inconclusive
Cc1nc([N+](=O)[O-])c(Br)n1CC(=O)c1ccc(Cl)cc1	TGFb inhibitor inconclusive, ATXN2 expr inh inconclusive, ATXN viability inconclusive
Cc1ccc2nc(-c3ccccc3)nn2c1	ATXN2 expr inh 3.16µM
CCCCN(CC)C(=O)CSc1nc2n[nH]c(C)c2c(=N)n1-c1cccc(OC)c1	TGFb inhibitor 4.5µM (no result: ATXN2 expr inh, ATXN viability)
CCN1CCN(Cc2ccc(NC(=O)c3ccc(C)c(NC(=O)c4ccnnc4)c3)cc2C(F)(F)F)CC1	none
COC(=O)c1cc2c([nH]c1=O)CC(c1ccccc1)CC2=O (stereo not drawn)	none (no result: ATXN2 expr inh, ATXN viability)
CCCCNC(=O)Cn1c(SCc2ccccc2C)nc2ccncc21	none (no result: ATXN2 expr inh, ATXN viability)
CCCCn1c(/N=C/c2ccccc2NS(=O)(=O)c2ccc(C)cc2)nc2ccccc21	TGFb inhibitor 16µM
O=C(COc1ccc(Br)cc1CNCCc1ccccc1)NCc1ccccc1	TGFb inhibitor inconclusive, ATXN2 expr inh inconclusive, ATXN viability inconclusive, HepG2 viability 13µM
CCC(CN)=C(c1ccccc1)c1ccccc1	ATXN2 expr inh inconclusive (no result: TGFb inhibitor, HepG2 viability)
Cc1ccc(C(=O)NC(=S)Nc2ccc(-c3cc4ccccc4oc3=O)cc2)c(C)c1	ATXN2 expr inh inconclusive
Cc1[nH]nc2nc(SCC(=O)NC3CCCCC3)n(-c3ccc(Br)cc3)c(=N)c12	ATXN2 expr inh 13µM, ATXN viability 20µM
CCN(Cc1ccccc1)S(=O)(=O)c1ccc(C(=O)N(CCCN(C)C)c2nc3cc4c(cc3s2)OCO4)cc1	TGFb inhibitor 15.8µM, ATXN2 expr inh inconclusive, ATXN viability inconclusive, HepG2 viability 12.6µM
O=C(c1ccc(F)c(F)c1)N1CCOc2ccc(CN3CCN(CCO)CC3)cc2C1	none (no result: TGFb inhibitor, ATXN2 expr inh, HepG2 viability)
Cc1nc(SCC(=O)N2CCN(c3ccccc3)CC2)n[nH]1	none
O=S(=O)(N=Cc1c(O)ccc2ccccc12)c1cccs1	none (no result: TGFb inhibitor, ATXN viability, HepG2 viability)
O=C1c2ccccc2/C(=C\c2ccc3[nH]ccc3c2)N1c1ccccc1	ATXN viability inconclusive
CN1CCN(Cc2nc3ccccc3c(=O)n2Cc2nc(-c3cccc([N+](=O)[O-])c3)cs2)CC1	TGFb inhibitor inconclusive
Cc1cccc(CN2C(=O)[C@H]3Cc4c([nH]c5ccccc45)C(C)(C)N3C2=O)c1	TGFb inhibitor 11µM, ATXN2 expr inh inconclusive, ATXN viability inconclusive
CCOC(=O)/C(C#N)=N/Nc1c(C)n(C)n(-c2ccccc2)c1=O	none
O=C(O)c1ccc2c(ccc3nn(-c4ccc(/C=C/c5ccc(-n6nc7ccc8cc(C(=O)O)ccc8c7n6)cc5[S+](=O)([O-])[O-])c([S+](=O)([O-])[O-])c4)nc32)c1	none (no result: ATXN2 expr inh, ATXN viability)
CCCOc1ccc(C2c3c(-c4ccccc4O)n[nH]c3C(=O)N2CCc2ccccc2)cc1OCC (stereo not drawn)	TGFb inhibitor 11µM, HepG2 viability 11µM (no result: ATXN2 expr inh, ATXN viability)
CC(C)Oc1ccc(C(CCNCc2ccc(O)cc2)c2ccccc2)cc1 (stereo not drawn)	TGFb inhibitor 14µM, ATXN2 expr inh inconclusive (no result: ATXN viability)
COc1cc2c(cc1OC)C(=O)C(Br)CC2 (stereo not drawn)	TGFb inhibitor inconclusive, ATXN viability inconclusive, HepG2 viability 16µM (no result: ATXN2 expr inh)
O=C(N/N=C\c1cn[nH]c1-c1ccc(Cl)cc1)c1cccs1	TGFb inhibitor 10µM (no result: ATXN2 expr inh)
Cc1ccc(-c2nc(N/N=C/c3cccc([N+](=O)[O-])c3)c3ccccc3n2)cc1	ATXN2 expr inh inconclusive (no result: ATXN viability)
Cc1cc(C)cc(C(=O)NC(=S)Nc2ccc(-c3cc4ccccc4oc3=O)cc2)c1	ATXN2 expr inh 6.3µM, ATXN viability inconclusive
CCOC(=O)Cc1ccc(NC(=O)n2ncc3c(C)cccc32)cc1	none
C=CCN1C(=O)S/C(=C/c2ccc(Sc3nc4ccccc4[nH]3)o2)C1=O	TGFb inhibitor 20µM, ATXN2 expr inh inconclusive, ATXN viability inconclusive
Cc1ccc(S(=O)(=O)N2[C@@H](c3ccccc3)C(C(=O)O)=CC[C@H]2c2ccc(C(C)C)cc2)cc1	TGFb inhibitor 16µM
CCC1CC=CC2C1C(=O)N(Cc1ccccc1)C2c1cccc([N+](=O)[O-])c1 (stereo not drawn)	TGFb inhibitor 10µM (no result: ATXN2 expr inh, ATXN viability)
CC(=O)N1CCN(c2ccc(O)cc2)CC1	none (no result: TGFb inhibitor, HepG2 viability)
O=C(Nc1cccc2cccnc12)OCc1ccccc1	TGFb inhibitor inconclusive (no result: ATXN2 expr inh, ATXN viability)
COc1ccc(NC(=O)CSc2nc(-c3cccc(C)c3)[nH]c2-c2ccccc2)cc1OC	TGFb inhibitor 11.2µM, ATXN2 expr inh inconclusive, ATXN viability inconclusive
CCCc1cc(=O)[nH]c(SCC(=O)Nc2cc(S(=O)(=O)N3CCCCC3)ccc2C)n1	TGFb inhibitor inconclusive, HepG2 viability 16µM
COc1ccccc1/C=C1\CCCC2=C1Nc1nnnn1C2c1ccccc1OC (stereo not drawn)	TGFb inhibitor 13µM
C=CCN1c2ccccc2[C@]23C[C@@H](C(=O)OC)N(C(=O)c4ccc(Br)cc4)C2=NC(C(=O)OC)=C(C(=O)OC)[C@H]13	TGFb inhibitor 20µM, ATXN2 expr inh inconclusive, ATXN viability inconclusive
COc1ccccc1NC(=O)C1=C(C)Nc2nnnn2C1c1ccccc1OC (stereo not drawn)	none
CS(=O)(=O)c1ccc(C(=O)OCC(=O)NC(=O)NC2CCCCC2)cc1[N+](=O)[O-]	TGFb inhibitor 4.5µM, HepG2 viability 6.3µM (no result: ATXN2 expr inh, ATXN viability)
COc1ccccc1Cc1c(-c2ccco2)nc2ccc(Cl)cn12	TGFb inhibitor 16µM, ATXN viability inconclusive
CCCCOc1ccc(C(=O)NCCc2csc3nc(-c4ccccc4F)nn23)cc1	none
COCCCn1c(=O)c2sccc2n(Cc2ccc(C)cc2)c1=O	HepG2 viability 13µM
Cc1ccc(C(N)=O)cc1Nc1nccc(-c2cn(C(C)C)c3cnccc23)n1	ATXN2 expr inh 12µM (no result: TGFb inhibitor, ATXN viability, HepG2 viability)
